# Results as given in PubChem BioAssay AID1347075 (National Center for Advancing Translational Sciences (NCATS), 2019).
# Among all 400,000 compounds or so, about 5,500 (1.4%) were called active. About 9% were inconclusive and are not listed. The full list was thinned out, with actives kept by preference. A number with no mark means an inactive call. Calls follow the shape of the dose curve; as a rule, active = well fitted cell-killing curve with a large enough effect; inconclusive = small, poorly fitted or top-dose-only effect, or effect the other way; inactive = flat fitted curve, though single readings scatter.
# Experiment: qHTS assay for MDR1-selective chemotherapeutics: Primary screen using the parental adenocarcinoma cell KB-3-1; also: nearly all actives have a fitted effect of over 60% in size
# Details: KB-3-1 viability, CellTiter-Glo ATP luminescence, 72 h; series mostly up to 46.1 µM; activity change, negative = cytotoxic: at the top concentration
# How it was run: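 Luminescent ATP read-out (CellTiter-Glo) measures survival of drug-naive KB-3-1 cells after 72 h compound exposure at 37 °C. Titration series was screened from lowest to highest concentration, with DMSO vehicle plates as background controls.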
# % is scaled to controls: 0 for no effect and ±100 for the full control effect; potency is read from the fitted curve at half-maximal effect.
Compound,"activity change, negative = cytotoxic [%]",Potency
Cc1ccc(NC2=C(c3ccc(C(F)(F)F)cc3)C(=O)c3ccccc32)cc1F,-2.28,–
O=C(CSc1cn(CC(=O)N2CCOCC2)c2ccccc12)Nc1ccccc1,6.27,–
COc1ccc(NC(=S)SC)cc1OC,-0.174,–
CCn1c(/C=C/c2ccc([N+](=O)[O-])o2)nc2ccccc2c1=O,–,3.26 µM (active)
CC(=O)N1CCCc2cc(S(=O)(=O)N3CCC(C(=O)NCc4ccc(C)cc4)CC3)ccc21,-5.07,–
CN(C)c1ccc(CSc2ccccc2)cc1,-1.01,–
CCCC(=O)Nc1cc(OCC)c(NC(=O)NC2CCCCC2)cc1OCC,-0.982,–
CSc1ccc(CCNC(=O)c2ccc3c(c2)nc2n3CCOC2)cc1,-7.69,–
CCOCCCNC(=O)c1c(NC(=O)Cc2coc3c(C)c(C)ccc23)sc2c1CCC2,6.28,–
CCOc1ccc(/C=C(\C#N)c2nc3ccccc3c(=O)[nH]2)cc1OC,8.7,–
O=C(NCc1ccccc1Cl)c1cccn1-c1nnc(N2CCCCC2)s1,-2.97,–
COCCn1c(SCC(=O)c2cc(C)ccc2C)nc2cc(C(=O)NC3CCCC3)ccc2c1=O,9.54,–
O=C(NCCC1CCCCN1S(=O)(=O)c1cccs1)C(=O)Nc1ccc(F)cc1F (stereo unspecified),–,23.1 µM (active)
Cc1cccc2c1-c1sc(C(=O)Nc3ccc(F)cc3F)cc1CO2,-20.5,–
COc1ccccc1N1CCN(c2ccc(=O)n(CC(=O)NCc3ccc(OC(C)C)cc3)n2)CC1,-17.2,–
COc1ccc(S(=O)(=O)Nc2cc(C)on2)cc1NC(C)=O,0.0056,–
CCCCCc1c(Cc2ccccc2)ncn1CCc1ccccc1OC,–,16.4 µM (active)
Cc1ccc2c(c1)-c1c(cnn1CC(=O)Nc1ccccc1C#N)CO2,-1.57,–
CCc1ccc(NC(=O)c2cc(S(=O)(=O)NC3CCCCCC3)ccc2F)cc1,-5.14,–

Compound,"activity change, negative = cytotoxic [%]",Potency
CCN(CC)S(=O)(=O)c1ccc(N2CCCC2)c(NC(=O)c2ccc([N+](=O)[O-])o2)c1,–,6.51 µM (active)
CCN(CC)S(=O)(=O)c1ccc(N2CCOCC2)c(NC(=O)c2ccc(=O)n(C)n2)c1,1.26,–
CC[C@H]1CN2CCc3cc(OC)c(OC)cc3[C@@H]2C[C@@H]1C[C@H]1NCCc2cc(OC)c(OC)cc21,–,0.259 µM (active)
Cc1cccnc1NC(=O)c1cccc(S(=O)(=O)N2CCN(c3ccc(F)cc3)CC2)c1,–,20.6 µM (active)
CCN1CCN(C(c2cccnc2)c2cc(Cl)c3cccnc3c2O)CC1 (stereo unspecified),–,7.31 µM (active)
O=C(Cn1nc(CNc2ccc(Cl)cc2)[n+]2c1CCCCC2)c1ccc(Cl)cc1,–,16.4 µM (active)
Cc1ccc(CNC(=O)CN2CCN(Cc3ccc(Cl)cc3)C2=O)cc1,9.48,–
CN(C)c1ccc(C=Nc2ccc(/C=C/c3ccnc4ccccc34)cc2)cc1,-14.7,–
CCc1cccc(C)c1NC(=S)N(CCCN1CCN(C)CC1)Cc1cccs1,–,inactive
NC(=O)C1CCN(c2cc(-c3ccc4c(c3)OCCCO4)ncn2)CC1,0,–
COc1cccc(CNC(=O)c2ccc3c(Cl)c4c(nc3c2)CCCC4)c1,8.21,–
Cc1cccc(CC(=O)N2CC(=O)Nc3ccc(F)cc3C2c2ccccc2)c1 (stereo unspecified),2.67,–
O=C1O/C(=C\c2ccc(O)cc2)C(O)=C1c1ccc(O)cc1,7.22,–
CN(Cc1ccccc1)S(=O)(=O)c1ccc(F)c(C(=O)Nc2cccc(Cl)c2Cl)c1,6.97,–
COc1ccc(CNC(=O)COCc2cc(-c3cccs3)on2)cc1OC,-12.5,–
COc1ccc2sc(-c3ccc(S(C)(=O)=O)cc3)c(C#Cc3cncn3C)c2c1,-2.75,–
[O-][n+]1ccc(OCc2ccccc2)cc1,3.6,–
COc1ccc(CN2C(=O)C(NC(=O)c3cccc(C)c3)(C(F)(F)F)N=C2c2ccccc2)cc1 (stereo unspecified),-5.67,–
O=C(Nc1cc(Br)ccc1F)c1nc[nH]c1C(=O)NCc1ccccc1,-0.0726,–

Compound,"activity change, negative = cytotoxic [%]",Potency
COc1cccc(CNC(=O)Cc2csc3nc(-c4ccccc4)cn23)c1,-0.279,–
O=C(NC1CCCCC1)c1ccc2c(c1)N(Cc1ccc(Cl)cc1)C(=O)c1ccccc1S2=O (stereo unspecified),5.96,–
NC(=O)C1(N2CCCCC2)CCN(C(=S)Nc2ccc(Cl)cc2)CC1,–,11.6 µM (active)
CC(C)(O)c1ccccc1CC[C@H](SCC1(CC(=O)O)CC1)c1cccc(/C=C/c2ccc3ccc(Cl)cc3n2)c1,7.37,–
S=C(NCCCc1cnc[nH]1)NCCCN(Cc1ccc(Cl)c(Cl)c1)c1ccc(Br)cn1,–,13 µM (active)
O=c1c2cccnc2n(Cc2cccc(F)c2)c(=O)n1Cc1ccccc1Cl,4.6,–
COc1ccc(C(=O)NNc2cc(C)nc(NNC(=O)c3ccc(OC)cc3)n2)cc1,0,–
COc1ccccc1NC(=O)CN1C(=O)c2ccccc2Sc2ccc(C(=O)N3CCCC3)cc21,9.84,–
CCOC(=O)c1cc2cc(C)ccc2[nH]1,10.9,–
CC1(C(=O)O)CCN1C(=O)/C=C/c1ccccc1 (stereo unspecified),0,–
Cc1nn(C(C)C(=O)NCCc2ccccc2)c(=O)c2c1sc1ccccc12 (stereo unspecified),3.29,–
C=C1C=C(C(F)F)n2ncc(C(=O)NCCc3ccccc3OC)c2N1,0,–
O=S(=O)(CCc1nc2ccccc2o1)c1ccc(Cl)cc1,7.92,–
CC(NC(=O)c1cc2c(=O)n3ccccc3nc2n(C(C)C)c1=N)c1ccccc1 (stereo unspecified),0.478,–
CCC1CCCCN1Cc1c(O)ccc2c(=O)c(Oc3ccccc3Cl)c(C(F)(F)F)oc12 (stereo unspecified),1.37,–
CN(CCC#N)c1ccc(C=O)cc1,0,–
Cc1nc2sc(C(=O)c3ccccc3)c(N)c2c2c1CCCC2,–,23.1 µM (active)
CCN(CC)CCCC(C)Nc1ccnc2cc(Cl)ccc12 (stereo unspecified),–,10.3 µM (active)
